According to PubChem BioAssay (Tox21):
Inconclusive results are not listed. Active and inactive are the calls of the source. Unless noted, calls come from the whole dose curve; as a rule, active = well fitted curve in the direction sought with a large enough effect in the repeat runs; inconclusive = weak or mixed curves; inactive = no such curve, though single readings can be large; an effect the other way counts as inactive or inconclusive.

Columns and labels:
[1] = qHTS assay to identify small molecule agonists of the estrogen receptor alpha (ER-alpha) signaling pathway in the presence of an antagonist - cell viability counter screen (AID 1259386);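 note: series mostly up to about 92 µM; cells exposed to compounds for 22 h at 37 °C before the viability read; nearly all actives have a fitted effect of over 30% in size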
How it was run: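 Cell viability in VM7Luc4E2 cells (endogenous full-length ER-alpha) measured by CellTiter-Fluor fluorescence in the same wells as the luciferase screen. Cells pre-cultured 5 days in charcoal-stripped serum, then treated 22 h with compounds at 15 concentrations plus 10.0nM ICI-182,780.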

[2] = target: Progesterone receptor (Homo sapiens) (UniProt P06401); test: qHTS assay to identify small molecule agonists of the progesterone receptor (PR) signaling pathway (AID 1346784; calls by dose curve; note: nearly all actives have a fitted effect of over 30% in size)
Progesterone receptor (Homo sapiens), sequence (P06401 whole entry, looked up): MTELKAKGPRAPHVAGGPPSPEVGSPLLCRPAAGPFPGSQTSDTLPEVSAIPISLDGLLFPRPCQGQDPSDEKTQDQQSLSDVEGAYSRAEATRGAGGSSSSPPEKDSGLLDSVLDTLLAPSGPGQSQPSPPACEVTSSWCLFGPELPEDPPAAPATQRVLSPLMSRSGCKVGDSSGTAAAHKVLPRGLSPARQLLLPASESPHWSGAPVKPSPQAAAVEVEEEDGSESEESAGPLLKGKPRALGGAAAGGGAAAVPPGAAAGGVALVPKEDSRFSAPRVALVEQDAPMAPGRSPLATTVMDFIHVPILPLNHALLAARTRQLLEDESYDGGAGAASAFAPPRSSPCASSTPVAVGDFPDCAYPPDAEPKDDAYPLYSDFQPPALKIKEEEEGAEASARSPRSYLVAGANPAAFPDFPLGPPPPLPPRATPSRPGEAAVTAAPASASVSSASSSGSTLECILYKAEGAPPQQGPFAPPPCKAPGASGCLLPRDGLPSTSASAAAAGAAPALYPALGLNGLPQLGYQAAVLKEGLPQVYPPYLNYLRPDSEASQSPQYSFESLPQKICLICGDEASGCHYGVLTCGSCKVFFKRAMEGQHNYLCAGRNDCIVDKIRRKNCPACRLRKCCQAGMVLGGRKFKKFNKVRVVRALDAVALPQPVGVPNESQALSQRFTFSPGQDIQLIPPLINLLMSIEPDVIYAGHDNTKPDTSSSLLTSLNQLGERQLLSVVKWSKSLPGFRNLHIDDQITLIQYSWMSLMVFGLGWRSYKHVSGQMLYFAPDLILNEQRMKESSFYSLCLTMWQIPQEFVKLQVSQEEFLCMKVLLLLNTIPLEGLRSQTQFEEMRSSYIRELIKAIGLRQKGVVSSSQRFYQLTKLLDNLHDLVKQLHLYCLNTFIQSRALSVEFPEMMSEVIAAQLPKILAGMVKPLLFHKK
How it was run: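 Cells (PR-UAS-bla HEK 293T, GripTite) were plated in assay medium containing 2% charcoal-stripped FBS and incubated 6 hr. Test compounds in DMSO were added for 16 hr at 37C. FRET substrate was then loaded for 2 hr at room temperature before fluorescence reading.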

[3] = target: Progesterone receptor (Homo sapiens) (UniProt P06401); test: qHTS assay to identify small molecule antagonists of the progesterone receptor (PR) signaling pathway (AID 1346795; active = well fitted inhibition curve with a large enough effect in the signal ratio in the repeat runs, not every such curve was filed as active; the % refers to the signal ratio; note: potency is the fitted concentration of half-maximal effect)
How it was run: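 Antagonist mode: compounds tested against 1 nM (final) promegestone stimulation in HEK293T cells expressing PR-UAS-bla reporter, 16 hr at 37C, 5% CO2; beta-lactamase activity detected via B/G FRET substrate after 2 hr at room temperature.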

[4] = qHTS assay to identify small molecule agonists of the progesterone receptor (PR) signaling pathway - cell viability counter screen (AID 1346799; calls by dose curve; note: nearly all actives have a fitted effect of over 45% in size)
How it was run: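 Cells (PR-UAS-bla HEK293T) are plated at 3,000/well in 2% charcoal-stripped FBS medium, rested 6 hr, dosed and incubated 16 hr at 37C. CellTiter-Glo is then added and luminescence measured after 30 min at room temperature.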

[5] = qHTS assay to identify small molecule antagonists of the TGF-beta/Smad signaling pathway - cell viability counter screen (AID 1346824); note: nearly all actives have a fitted effect of over 50% in size
How it was run: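 SBE-bla HEK 293T cells, incubated overnight, then compound plus 0.25 ng/mL TGF-beta1 (stock added) for 5 hr at 37 C. Viability was read in the same wells by CellTiter-Glo luminescence after 30 min at room temperature.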

[6] = qHTS assay to identify small molecule agonists of the TGF-beta/Smad signaling pathway - cell viability counter screen (AID 1346829); note: top concentration of the series differs between compounds; nearly all actives have a fitted effect of over 45% in size
How it was run: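 Luminescence from CellTiter-Glo, read after a 30 min room-temperature incubation, gives cell viability of SBE-bla HEK 293T cells treated 5 hr with compounds at 37 C.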

[7] = qHTS assay to identify small molecule agonists of the TGF-beta/Smad signaling pathway (AID 1346859; active = well fitted activation curve with a large enough effect in the signal ratio in the repeat runs, not every such curve was filed as active; the % refers to the signal ratio; note: series mostly up to about 77 µM)
How it was run: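 Reporter line: HEK 293T with stably integrated SBE-controlled beta-lactamase. Compound exposure lasts 5 hr at 37 C and 5% CO2; substrate loading follows for 2 hr at room temperature, with emission read at 460 and 530 nm.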

[8] = target: Thyrotropin-releasing hormone receptor (Homo sapiens) (UniProt P34981); test: qHTS assay to identify small molecule antagonists of the thyrotropin-releasing hormone receptor (TRHR) signaling pathway (AID 1346877; active = well fitted inhibition curve with a large enough effect in the repeat runs, not every such curve was filed as active; note: series mostly up to about 51 µM)
Thyrotropin-releasing hormone receptor (Homo sapiens), sequence (P34981 whole entry, looked up): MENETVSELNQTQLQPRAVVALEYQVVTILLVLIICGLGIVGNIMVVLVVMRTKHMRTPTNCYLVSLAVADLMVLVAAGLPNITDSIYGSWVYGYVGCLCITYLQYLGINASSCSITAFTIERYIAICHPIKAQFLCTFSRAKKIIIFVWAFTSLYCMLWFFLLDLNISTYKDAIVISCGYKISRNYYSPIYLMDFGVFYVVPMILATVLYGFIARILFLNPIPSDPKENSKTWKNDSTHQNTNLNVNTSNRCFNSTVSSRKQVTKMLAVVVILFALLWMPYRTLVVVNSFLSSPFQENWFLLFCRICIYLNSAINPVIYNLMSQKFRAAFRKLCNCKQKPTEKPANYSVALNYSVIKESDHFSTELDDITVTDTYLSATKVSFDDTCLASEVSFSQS
How it was run: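 TRHR-expressing HEK293 cells loaded with calcium dye for 2 h at 37 C; compounds pre-incubated 5 min at room temperature before TRH challenge at 1 nM final. Intracellular calcium fluorescence read kinetically for 3 min; 15 concentrations in triplicate.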

[9] = target: Thyrotropin-releasing hormone receptor (Homo sapiens) (UniProt P34981); test: qHTS assay to identify small molecule agonists of the thyrotropin-releasing hormone receptor (TRHR) signaling pathway (AID 1346891; calls by dose curve; note: series mostly up to about 58 µM)
How it was run: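 Cells: TRHR-Hek293, seeded and incubated 18 h. Dye loading: 2 h at 37 °C. Compound added from DMSO stock by pin tool. Read-out: kinetic calcium fluorescence over 3 min.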

[10] = qHTS assay to identify small molecule antagonists of the progesterone receptor (PR) signaling pathway - cell viability counter screen (AID 1346798); note: series mostly up to about 92 µM; nearly all actives have a fitted effect of over 50% in size
How it was run: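 Counter screen for cytotoxicity: viability of PR-UAS-bla HEK293T cells was measured with CellTiter-Glo luminescence following 16 hr compound exposure in the presence of R5020.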
% is set by controls: 0 for no effect and ±100 for the full control effect.

CN1CCN(c2cc3c(nn2)Oc2ccccc2N3C)CC1
inactive: activity change, negative = cytotoxicity [1] -4.4% [at 19 µM] | activation [2] 0.134% [at 19 µM] | activity change, negative = inhibition [3] 15.6% [at 18.9 µM] | activity change, negative = cytotoxicity [4] -4.66% [at 19 µM] | viability change, negative = cytotoxic [5] 1.43% [at 15.8 µM] | activity change, negative = cytotoxicity [6] 19.9% [at 15.8 µM] | activation [7] 3.68% [at 15.8 µM]

CC[N+](C)(CC)CCOC(=O)C1c2ccccc2Oc2ccccc21
inactive: Potency [1] | Potency [2] | Potency [3] | Potency [4] | outcome [5] | outcome [6] | outcome [7] | outcome [8] | Potency [9]

CC(C)(C)C(=O)c1ccccc1
inactive: Potency [1] | Potency [2] | Potency [3] | Potency [4] | outcome [5] | outcome [6] | outcome [7]

OCCCCCO
inactive: Potency [1] | Potency [2] | Potency [3] | Potency [4] | outcome [5] | outcome [6] | outcome [7] | outcome [8] | Potency [9]

CC(=O)O[C@@]12CO[C@@H]1C[C@H](O)[C@@]1(C)C(=O)[C@H](O)C3=C(C)[C@@H](OC(=O)[C@H](O)[C@@H](NC(=O)OC(C)(C)C)c4ccccc4)C[C@@](O)([C@@H](OC(=O)c4ccccc4)[C@H]21)C3(C)C
inactive: Potency [1] | Potency [2] | Potency [3] | outcome [5] | outcome [6] | outcome [7]

CCCCCCCCCC[N+](C)(C)[O-]
inactive: Potency [1] | Potency [2] | Potency [3] | outcome [5] | outcome [6] | outcome [7] | outcome [8] | Potency [9]

Cc1cccc(C)c1NC(=O)CC12CCCN1CCC2
inactive: Potency [1] | Potency [2] | Potency [3] | Potency [4] | outcome [5] | outcome [6] | outcome [7] | outcome [8] | Potency [9]

CC(C)C[C@@H](N)C(=O)O
inactive: activity change, negative = cytotoxicity [1] 2.39% [at 19 µM] | activation [2] -1.5% [at 19 µM] | activity change, negative = inhibition [3] 12.3% [at 18.9 µM] | activity change, negative = cytotoxicity [4] -1.58% [at 19 µM] | viability change, negative = cytotoxic [5] -3.28% [at 15.8 µM] | activity change, negative = cytotoxicity [6] 15.2% [at 15.8 µM] | activation [7] 0.277% [at 15.8 µM] | activity, negative = inhibition [8] -3.99% [at 10.5 µM] | activation [9] -0.187% [at 11.8 µM]

O=C1CCCCCCCCCCCCCCO1
inactive: Potency [1] | Potency [2] | Potency [3] | Potency [4] | outcome [5] | outcome [6] | outcome [7] | outcome [8] | Potency [9]

COC(=O)Nc1ccc(Cl)c(Cl)c1
active: Potency [3] 30.5 µM
inactive: Potency [1] | Potency [2] | outcome [5] | outcome [6] | outcome [7] | outcome [8] | Potency [9]

CC(C)c1ccc2ncccc2c1
inactive: Potency [1] | Potency [2] | Potency [10] | Potency [4] | outcome [5] | outcome [6]

CO[C@@]1(NC(=O)CSC[C@@H](N)C(=O)O)C(=O)N2C(C(=O)O)=C(CSc3nnnn3C)CS[C@@H]21
inactive: Potency [1] | Potency [2] | Potency [3] | Potency [4] | outcome [5] | outcome [6] | outcome [7] | outcome [8] | Potency [9]

CCN[C@H]1C[C@H](C)S(=O)(=O)c2sc(S(N)(=O)=O)cc21
inactive: Potency [1] | Potency [2] | Potency [3] | Potency [4] | outcome [5] | outcome [6] | outcome [8] | Potency [9]

C=COCC1CCC(COC=C)CC1 (configuration not stated)
inactive: Potency [1] | Potency [2] | Potency [3] | Potency [4] | outcome [5] | outcome [6] | outcome [7]

CCCCCCCC1CCCC1=O (configuration not stated)
inactive: Potency [1] | Potency [2] | Potency [3] | Potency [4] | outcome [5] | outcome [6] | outcome [7]

CC(=O)c1ccc2ccccc2c1
inactive: Potency [1] | Potency [2] | Potency [3] | Potency [4] | outcome [5] | outcome [6] | outcome [7] | outcome [8] | Potency [9]

O=S(=O)(O)c1cccc2ccccc12
inactive: Potency [1] | Potency [2] | Potency [3] | Potency [4] | outcome [5] | outcome [6] | outcome [7] | outcome [8] | Potency [9]

NC(CCC(=O)O)C(=O)O (configuration not stated)
inactive: Potency [1] | Potency [2] | Potency [3] | Potency [10] | outcome [5] | outcome [6] | outcome [8] | Potency [9]

Cc1nc(C2CCCCC2)c(-c2ccc(S(N)(=O)=O)c(F)c2)o1
inactive: Potency [1] | Potency [2] | outcome [5] | outcome [6] | outcome [8] | Potency [9]
active: Potency [3] 26.6 µM

Cc1ccc(C(=O)c2ccccc2)cc1
inactive: Potency [1] | Potency [2] | Potency [3] | Potency [4] | outcome [5] | outcome [6] | outcome [7] | outcome [8] | Potency [9]

Nc1ccncc1N
inactive: Potency [1] | Potency [2] | Potency [3] | outcome [5] | outcome [6] | outcome [7] | outcome [8] | Potency [9]

[K+]
inactive: Potency [1] | Potency [2] | Potency [3] | Potency [4] | outcome [5] | outcome [6] | outcome [8] | Potency [9]

O=S(=O)(O)c1cccc2c(S(=O)(=O)O)cccc12
inactive: Potency [1] | Potency [2] | Potency [3] | Potency [4] | outcome [5] | outcome [6] | outcome [8] | Potency [9]

CC(C)CC(C)(N)C#N (configuration not stated)
inactive: Potency [1] | Potency [2] | Potency [3] | Potency [4] | outcome [5] | outcome [6] | outcome [8] | Potency [9]
